Holding throughout (assay type): functional
The target in assay [1] is Solute carrier family 2, facilitated glucose transporter member 1 (Homo sapiens) (UniProt P11166). Nature of the assay: ST_JUDE_LEISH: Cytotoxicity at 2uM final concentration against transgenic Leishmania Mexicana promastigotes LmGLUT1 that are glucose transport deficient and complemented with the human glucose transporter GLUT1. Activity is measured by DNA content using SYBR green in vitro.

In assay [2] the target is Hexose transporter 1 (Plasmodium falciparum) (UniProt O97467). Nature of the assay: ST_JUDE_LEISH: Cytotoxicity at 2uM final concentration against transgenic Leishmania Mexicana promastigotes LmPfHT that are glucose transport deficient and complemented with the Plasmodium falciparum hexose transporter. Activity is measured by DNA content using SYBR green in vitro.
Assay [3] has as its target Glucose transporter (Leishmania mexicana) (UniProt O61059). Nature of the assay: ST_JUDE_LEISH: Cytotoxicity at 2uM final concentration against transgenic Leishmania Mexicana promastigotes LmGT2 that are glucose transport deficient and complemented with the L. Mexicana glucose transporter 2. Activity is measured by DNA content using SYBR green in vitro.

SMILES strings stand for the structures.

Sequence of Solute carrier family 2, facilitated glucose transporter member 1 (Homo sapiens) (P11166 whole entry): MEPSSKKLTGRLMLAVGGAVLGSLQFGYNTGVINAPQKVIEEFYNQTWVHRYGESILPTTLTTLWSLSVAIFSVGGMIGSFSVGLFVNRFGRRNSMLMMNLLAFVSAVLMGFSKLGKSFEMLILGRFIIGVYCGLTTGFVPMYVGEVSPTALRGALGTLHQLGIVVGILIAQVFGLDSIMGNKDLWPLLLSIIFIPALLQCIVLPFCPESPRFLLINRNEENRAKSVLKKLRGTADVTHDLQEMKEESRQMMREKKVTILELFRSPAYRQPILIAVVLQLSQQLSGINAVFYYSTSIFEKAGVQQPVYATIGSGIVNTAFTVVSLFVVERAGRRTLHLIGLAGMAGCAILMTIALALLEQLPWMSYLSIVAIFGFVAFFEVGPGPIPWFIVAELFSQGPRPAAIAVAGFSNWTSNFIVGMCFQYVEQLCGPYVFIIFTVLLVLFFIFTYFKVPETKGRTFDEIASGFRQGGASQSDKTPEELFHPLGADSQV

A word on the inhibition: it is the change of the read-out against control, counted positive when it falls. Take `CCCNC(=O)c1cncc(-c2ccc(CNC(CC)c3ccccc3)cc2)c1` (stereo not drawn): the figures for the inhibition in assay [1], in assay [2] and in assay [3] were -0.02%, 0.28% and -0.14%, respectively.

In the case of `Cc1c(CNCCCNc2nc3ccccc3[nH]2)[nH]c2cc(Cl)cc(Cl)c12`, the inhibition was determined as 25.5% in assay [1], 49.4% in assay [2] and 41.6% in assay [3].

`CC(NC(=O)c1ccc(O)c(-c2ccc(Cl)c(Cl)c2)c1)C(=O)NCCN1CCCCC1` (stereo not drawn): the inhibition is -0.39% in assay [1], 1.71% in assay [2] and 0.47% in assay [3].

With `O=C(/C=C/c1ccc(-c2nc3cc(F)c(F)cc3[nH]2)cc1)NCc1ccc(Cl)c(Cl)c1`, the inhibition in assay [1] is 4.53%; in assay [2], 4.32%; in assay [3] it was 1.96%.

With `NS(=O)(=O)c1ccc(CNc2ccc3ncc(-c4ccc(Cl)cc4)n3n2)cc1`, the inhibition is -0.09% in assay [1], 0.08% in assay [2] and -0.35% in assay [3].

For the compound `O=c1cc(NCCCNCc2cc(C(F)(F)F)ccc2F)[nH]c2ccccc12`, the inhibition in assay [1] came to 0.7%; in assay [2] it was 0.86%; in assay [3], 3.1%.

As for `CC(C)(CNCc1ccc(Cl)cc1)c1nc(-c2ccc(Cl)c(O)c2)c(-c2ccncc2)[nH]1`, the inhibition is 0.66% in assay [1], 0.31% in assay [2] and -1.23% in assay [3].

Take `COc1cccc(Nc2nc(C)cc(Nc3cccc(C#N)c3)n2)c1`: the inhibition in assay [1] came to 17.5%; in assay [2] it was 19.2%; in assay [3], 4.27%.

Turning to `O=C(Nc1cc(C(F)(F)F)ccc1N1CCOCC1)C(Cl)(Cl)Cl`, the inhibition was found to be 10.4% in assay [1], 9.77% in assay [2] and 9.48% in assay [3].

With `COC(=O)Cn1c2ccccc2c2c(N)c(C(=O)OC)c(C)nc21`, the inhibition in assay [1] was 0.93%; in assay [2] it was 0.97%; in assay [3] it was -0.45%.

Regarding `OC(CNc1ccnc(Nc2ccc(Cl)cc2)n1)c1ccccc1C(F)(F)F` (stereo not drawn), the inhibition came to 10% in assay [1], 9.74% in assay [2] and 5.08% in assay [3].

On to `CC(C)(C)CCN1CCC(NC(=O)c2ccc(-c3cccc(C(F)(F)F)c3)s2)CC1`, for which the inhibition in assay [1] turned out to be 1.71%; in assay [2] it was 5.61%; in assay [3], 3.83%.

For the compound `O=C(Cc1ccc(Cl)cc1)Nc1cc(Cl)ccc1Cn1cnc(N2CCNCC2)cc1=O`, the inhibition in assay [1] was 3.22%; in assay [2] it was -0.28%; in assay [3], 2.2%.

As to `O=C(NCCc1ccccc1F)c1cc(Br)cc(N2CCN(c3ccncc3)CC2)c1`, the results for the inhibition in assay [1], in assay [2] and in assay [3] were 0.33%, 2.34% and -0.08%, respectively.

Turning to `O=C(NCc1ccc(F)cc1)Nc1cccc(-c2ccc(-c3nc4ccccc4[nH]3)cc2)c1`, the inhibition in assay [1] was 1.76%; in assay [2] it was 0.3%; in assay [3], -0.44%.

With `COc1cccc2c1CCN(CCN1CCC(CNC(=O)c3ccc(-c4ccc(C#N)cc4)cc3)CC1)C2`, the inhibition in assay [1] is 7.68%; in assay [2], 3.84%; in assay [3], 1.38%.

Take `Cc1cc(NC(=O)Nc2ccc3nc(C)oc3c2)c2cc(Cl)ccc2n1`: the inhibition in assay [1] was 3.48%; in assay [2], 2.12%; in assay [3], 1.38%.

In the case of `O=C(O)Cc1ccc(-c2c[nH]c3ncc(-c4cccc5ncccc45)cc23)cc1`, the inhibition in assay [1] was determined as 2.28%; in assay [2], 1.77%; in assay [3], 0.63%.

With `c1ccc(CNCc2cccc(-c3csc(-c4nc5ccccc5[nH]4)c3)c2)cc1`, the inhibition came to 4.56% in assay [1], 5.03% in assay [2] and 3.11% in assay [3].

As for `CCN(CC)CCCNc1cc[n+]([O-])c2cc3ccccc3cc12`, the figures for the inhibition in assay [1], in assay [2] and in assay [3] were -0.82%, -2.45% and -1.63%, respectively.

In the case of `CCC(CO)NCC(O)Cn1c2ccc(Br)cc2c2cc(Br)ccc21` (stereo not drawn), the inhibition in assay [1] was 1.9%; in assay [2], -0.92%; in assay [3], -1.57%.

In the case of `COc1ccc(C(=O)Nc2ccc(Nc3nc(C)cc(N(C)C)n3)cc2)c(OC)c1`, the figures for the inhibition in assay [1], in assay [2] and in assay [3] were 5.81%, 6.65% and 5.62%, respectively.

Turning to `O=C(Nc1cccc(C(F)(F)F)c1)c1cccc(S(=O)(=O)NC2CCCN(CC3CCCCC3)C2)c1` (stereo not drawn), the inhibition was 0.39% in assay [1], 0.03% in assay [2] and 0.55% in assay [3].

Turning to `CN1CCN(CC(=O)Nc2cccc(-c3ccc(-c4nc5cc(C(F)(F)F)ccc5[nH]4)s3)c2)CC1`, the inhibition in assay [1] was found to be 1.78%; in assay [2], 2.7%; in assay [3], 4.37%.

Turning to `O=C(NCc1cccc(Cl)c1)c1ccc(CNC2CCN(Cc3ccccc3)CC2)cc1`, the values for the inhibition in assay [1], in assay [2] and in assay [3] were -1.21%, -0.25% and 2.18%, respectively.

Take `Cc1[nH]c(C)c(-c2ccc(Oc3ccc(O)cc3)cc2)c(=O)c1Cl`: the inhibition is 3.19% in assay [1], 1.48% in assay [2] and -5.02% in assay [3].

With `COc1ccc(N2CCN(CCCCNC(=O)c3ccc(NC(=O)c4ccc(Cl)c(Cl)c4)cc3)CC2)c(OC)c1`, the inhibition in assay [1] was 2.23%; in assay [2], 1.72%; in assay [3], 1.65%.

In the case of `CCCC1N=C(N)N=C(N)N1c1ccc(Cl)cc1` (stereo not drawn), the inhibition in assay [1] turned out to be 2%; in assay [2], 2.02%; in assay [3] it was 2.31%.

Consider `Cc1ccc(NC(=O)Nc2ccc(Cl)cc2)cc1-c1cccc(C(=O)Nc2ccc(F)cc2)c1`, for which the inhibition was -1.9% in assay [1], 2.5% in assay [2] and 5.14% in assay [3].

Consider `O=C(Nc1ccc(Cl)cc1)Nc1ccc(-c2csc(-c3nc4ccccc4[nH]3)c2)cc1`, for which the inhibition in assay [1] stood at 0.59%; in assay [2], 1.1%; in assay [3], 0.83%.

For the compound `Cc1nc2nc(N)nc(N)c2c(C)c1Cc1ccc(O)cc1`, the inhibition in assay [1] is -0.09%; in assay [2] it was -2.78%; in assay [3], 4.5%.

For the compound `COc1ccc2nc(SC(C)C(=O)c3c[nH]c4ccccc34)[nH]c2c1` (stereo not drawn), the inhibition in assay [1] stood at 2.5%; in assay [2] it was 0.87%; in assay [3], 2.35%.

`Cc1cc(C(F)(F)F)cc(-n2ncc(-c3ccc(C(=O)NCCNCc4ccccc4)cc3)c2N)n1`: the results for the inhibition in assay [1], in assay [2] and in assay [3] were 0.77%, 1.46% and -0.24%, respectively.

On to `O=C(/C=C/c1ccc(Cl)c(Cl)c1)NCCCCCN1CCC(CCNC(=O)c2snnc2-c2ccccc2)CC1`, for which the results for the inhibition in assay [1], in assay [2] and in assay [3] were 0.24%, 4.7% and -0.16%, respectively.

For the compound `COc1cccc(NC(=O)Nc2cc(-c3ccc4[nH]ncc4c3)cc3c2CNC3=O)c1`, the results for the inhibition in assay [1], in assay [2] and in assay [3] were 2.19%, 2.02% and 1.68%, respectively.

`CCCCNCc1ccc(-c2nc(CN(Cc3ccc(Cl)c(Cl)c3)C(=O)CN(C)C)cs2)cc1`: the inhibition stood at 50.3% in assay [1], 52.9% in assay [2] and 8.23% in assay [3].

For the origin of these results see ChEMBL document CHEMBL3433997, “St. Jude Leishmania screening dataset” (2016).
